# Source: PubChem BioAssay
# The source made the active and inactive calls. Unless noted, how the calls were made is not given here.
# Key:
# [1] = compounds binding Alexa647 anti-His antibody – biochemical, small-molecule microarray, 635 nm fluorescence, artefact control for SMM control protein annotation, primary screen (AID 1128); details: higher = more signal;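 further: score merges feature fluorescence with signal-to-noise for each printed compound spot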
# [2] = tested on: Human papillomavirus type 1a E7 protein (residues 1-88); assay: HPV1a E7 small-molecule binders, primary screen, biochemical, small-molecule microarray, residues 1-88, 635 nm (AID 1129); details: small-molecule microarray binding, fluorescence 635 nm; higher = more signal
# [3] = target: Focal adhesion kinase 1 (Homo sapiens) (UniProt Q05397); assay: PTK2 protein binding on printed compound slides – biochemical, small-molecule microarray, 635/667 nm fluorescence, BSA, DTT, primary screen (AID 1130); details: 635 nm fluorescence, higher = more signal;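 further: composite of spot emission at 667 nm and signal to noise over triplicate slides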
# Chain of Focal adhesion kinase 1 (Homo sapiens) (Q05397 whole entry, looked up): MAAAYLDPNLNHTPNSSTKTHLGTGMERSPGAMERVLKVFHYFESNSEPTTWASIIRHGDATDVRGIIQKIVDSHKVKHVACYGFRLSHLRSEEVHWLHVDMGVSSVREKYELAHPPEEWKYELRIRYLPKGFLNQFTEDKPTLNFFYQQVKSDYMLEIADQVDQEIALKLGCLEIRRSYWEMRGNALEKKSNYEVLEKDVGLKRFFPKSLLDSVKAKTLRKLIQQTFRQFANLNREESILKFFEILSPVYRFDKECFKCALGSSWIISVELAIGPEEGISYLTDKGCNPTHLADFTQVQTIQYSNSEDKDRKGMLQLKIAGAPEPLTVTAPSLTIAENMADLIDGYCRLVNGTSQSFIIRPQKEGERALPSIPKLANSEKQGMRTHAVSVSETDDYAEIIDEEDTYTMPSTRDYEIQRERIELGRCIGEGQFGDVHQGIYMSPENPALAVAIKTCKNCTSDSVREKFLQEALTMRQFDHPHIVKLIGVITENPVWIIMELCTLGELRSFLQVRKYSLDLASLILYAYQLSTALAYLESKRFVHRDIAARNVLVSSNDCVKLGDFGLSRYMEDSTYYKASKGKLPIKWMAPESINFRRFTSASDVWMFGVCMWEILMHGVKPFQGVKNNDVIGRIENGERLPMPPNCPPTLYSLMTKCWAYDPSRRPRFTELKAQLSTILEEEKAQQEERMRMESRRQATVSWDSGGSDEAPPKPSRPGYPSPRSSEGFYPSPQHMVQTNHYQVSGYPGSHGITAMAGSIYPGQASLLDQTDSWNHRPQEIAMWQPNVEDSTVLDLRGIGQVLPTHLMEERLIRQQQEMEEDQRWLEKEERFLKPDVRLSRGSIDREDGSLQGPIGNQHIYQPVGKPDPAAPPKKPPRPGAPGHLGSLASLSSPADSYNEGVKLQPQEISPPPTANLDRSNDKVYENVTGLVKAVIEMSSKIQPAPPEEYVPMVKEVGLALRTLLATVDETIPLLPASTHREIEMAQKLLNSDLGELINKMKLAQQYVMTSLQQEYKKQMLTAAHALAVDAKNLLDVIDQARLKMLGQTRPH
# [4] = tested on: Fibrinogen (Alexa647-labelled); assay: Alexa647-fibrinogen binding to printed small molecules – biochemical, small-molecule microarray, 635/667 nm fluorescence, artefact control for SMM control-protein annotation, profiling panel (AID 1131); details: fibrinogen-A647 binding fluorescence, higher = more signal;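 further: z-score merges 667 nm fluorescence with per-spot signal-to-noise over triplicate slides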
# [5] = target: Follistatin (Homo sapiens) (UniProt P19883); assay: FST protein binding to printed compounds – biochemical, small-molecule microarray, 635/667 nm fluorescence, primary screen (AID 1132); details: 635 nm fluorescence, higher = more signal
# Chain of Follistatin (Homo sapiens) (P19883 whole entry, looked up): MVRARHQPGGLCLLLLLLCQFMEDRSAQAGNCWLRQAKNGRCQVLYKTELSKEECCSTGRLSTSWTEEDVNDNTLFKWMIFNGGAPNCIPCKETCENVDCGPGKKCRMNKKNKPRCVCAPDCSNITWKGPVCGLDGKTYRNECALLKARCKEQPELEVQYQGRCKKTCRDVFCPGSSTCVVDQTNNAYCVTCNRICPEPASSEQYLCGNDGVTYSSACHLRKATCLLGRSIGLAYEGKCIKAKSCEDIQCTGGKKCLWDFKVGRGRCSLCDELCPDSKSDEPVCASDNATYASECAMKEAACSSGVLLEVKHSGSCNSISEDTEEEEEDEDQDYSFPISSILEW
# [6] = target: Fibroblast growth factor 2 (Homo sapiens) (UniProt P09038); assay: basic fibroblast growth factor binding to printed compounds – biochemical, small-molecule microarray, 635/667 nm fluorescence, primary screen (AID 1133); details: FGF2, fluorescence 635/667, higher = more signal
# Chain of Fibroblast growth factor 2 (Homo sapiens) (P09038 whole entry, looked up): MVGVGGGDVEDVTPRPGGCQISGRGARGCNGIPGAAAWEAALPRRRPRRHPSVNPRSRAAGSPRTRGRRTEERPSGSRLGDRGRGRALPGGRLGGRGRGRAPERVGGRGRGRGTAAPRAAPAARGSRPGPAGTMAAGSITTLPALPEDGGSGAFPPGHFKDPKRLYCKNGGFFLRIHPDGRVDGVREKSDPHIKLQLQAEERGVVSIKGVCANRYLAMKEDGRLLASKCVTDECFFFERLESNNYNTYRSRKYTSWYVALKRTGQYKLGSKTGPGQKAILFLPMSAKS
# [7] = JC-1 mitochondrial potential readout, lung cancer cells – cell-based, A549, JC-1 fluorescence, basal, 24 h, 100 nL, profiling panel (AID 1138); details: higher = more signal;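 further: A549 lung adenocarcinoma cells under basal conditions with no added stimulus; test concentration not given here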
# [8] = tested on: Lefty1; assay: Lefty1 protein binding to printed compounds – biochemical, small-molecule microarray, 635/667 nm fluorescence, primary screen (AID 1139); details: fluorescence 635/667, higher = more signal
# [9] = tested on: wheat germ agglutinin (Triticum aestivum), Alexa647-labelled; assay: Alexa647-WGA lectin binding to printed small molecules – biochemical, small-molecule microarray, 635/667 nm fluorescence, artefact control for SMM control-protein annotation, profiling panel (AID 1140); details: WGA-A647 binding, 635 nm fluorescence, higher = more signal;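 further: score merges 667 nm feature emission with signal to noise over triplicate slides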
# [10] = target: Luciferin 4-monooxygenase (Photinus pyralis) (UniProt P08659); assay: inhibition of purified Photinus pyralis luciferase – biochemical, luminescence, purified enzyme, 2006 set, primary screen (AID 1141); details: purified firefly luciferase, SteadyGlo luminescence, 30 min; higher = more signal, called active from +8 up or from −8 down;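 further: cell-free assay with purified firefly luciferase at 100 ng per well in PBS; test concentration not given here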
# Chain of Luciferin 4-monooxygenase (Photinus pyralis) (P08659 whole entry, looked up): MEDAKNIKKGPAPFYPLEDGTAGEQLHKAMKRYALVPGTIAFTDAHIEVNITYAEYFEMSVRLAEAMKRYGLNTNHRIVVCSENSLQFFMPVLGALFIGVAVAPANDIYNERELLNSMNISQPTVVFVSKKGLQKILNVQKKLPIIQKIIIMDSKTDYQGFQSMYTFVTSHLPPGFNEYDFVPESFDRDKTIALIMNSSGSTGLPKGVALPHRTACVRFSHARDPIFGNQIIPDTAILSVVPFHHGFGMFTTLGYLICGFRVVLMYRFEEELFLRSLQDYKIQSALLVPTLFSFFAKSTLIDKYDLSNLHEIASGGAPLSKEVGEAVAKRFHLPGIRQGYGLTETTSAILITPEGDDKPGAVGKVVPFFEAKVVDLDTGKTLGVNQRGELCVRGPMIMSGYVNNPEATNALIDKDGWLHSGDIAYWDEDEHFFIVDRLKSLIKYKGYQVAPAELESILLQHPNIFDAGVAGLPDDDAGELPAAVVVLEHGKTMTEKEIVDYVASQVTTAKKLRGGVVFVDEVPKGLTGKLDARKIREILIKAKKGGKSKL
# [11] = tested on: Wnt5a (protein binding on small-molecule microarray); assay: small molecules binding Wnt5a protein – biophysical, small-molecule microarray, 635/667 nm fluorescence, primary screen (AID 1142); details: 635 nm fluorescence, higher = more signal;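 further: fluorescence read at 667 nm with signal to noise per printed feature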
# [12] = ATP-based viability of Huh7 replicon cells – cell-based, CellTiter-Glo luminescence, basal, 48 h, cytotoxicity control for HCV replication inhibitor project, primary screen (AID 1143); details: higher = more signal, called active from +8 up or from −8 down;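 further: Huh7 hepatoma cells carrying a hepatitis C replication reporter with no stimulus; test concentration not given here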
# [13] = Pseudomonas biofilm growth suppression – PAO1 strain, BacTiter-Glo luminescence, LB-PBS, primary screen (AID 1144); details: P. aeruginosa PAO1 biofilm, 12 h, higher = more signal
# [14] = basal CRE-LacZ reporter activity in PC12 – cell-based, unstimulated, primary screen (AID 1145); details: no forskolin, luminescence, 4.5 h, higher = more signal, called active from +8 up or from −8 down
# [15] = forskolin-driven CRE-LacZ activity in PC12 – cell-based, CRE-LacZ reporter, forskolin-stimulated, primary screen (AID 1146); details: luminescence, 4.5 h, higher = more signal, called active from +8 up or from −8 down;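 further: PC12 cells with 6xCRE LacZ reporter stimulated by forskolin 10 µM; beta-galactosidase reporter signal reflecting CREB driven transcription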
# [16] = target: Streptavidin (Streptomyces avidinii) (UniProt P22629); assay: compounds binding control protein streptavidin – biophysical, small-molecule microarray, 635/667 nm fluorescence, artefact control for SMM compound annotation, primary screen (AID 1147); details: higher = more signal;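 further: signal reflects streptavidin binding to arrayed compounds as a control protein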
# Chain of Streptavidin (Streptomyces avidinii) (P22629 whole entry, looked up): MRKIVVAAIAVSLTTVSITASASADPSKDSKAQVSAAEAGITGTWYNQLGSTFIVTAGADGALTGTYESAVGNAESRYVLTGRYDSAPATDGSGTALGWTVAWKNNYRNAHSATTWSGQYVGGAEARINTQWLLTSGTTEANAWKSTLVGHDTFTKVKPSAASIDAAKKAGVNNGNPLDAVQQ
# [17] = probe aInhba binding on compound microarray – biochemical, small-molecule microarray, 635/667 nm fluorescence, primary screen (AID 1148); details: higher = more signal;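 further: score merges 667nm spot fluorescence with signal-to-noise for antibody binding to printed compounds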
# [18] = target: Torsin-1A (Homo sapiens) (UniProt O14656); assay: TOR1A wild-type binding on microarray – cell lysate, small-molecule microarray, lysate, 635/667 nm, primary screen (AID 1149); details: COS7 hTOR1A-WT lysate, 635 nm fluorescence, higher = more signal
# Chain of Torsin-1A (Homo sapiens) (O14656 whole entry, looked up): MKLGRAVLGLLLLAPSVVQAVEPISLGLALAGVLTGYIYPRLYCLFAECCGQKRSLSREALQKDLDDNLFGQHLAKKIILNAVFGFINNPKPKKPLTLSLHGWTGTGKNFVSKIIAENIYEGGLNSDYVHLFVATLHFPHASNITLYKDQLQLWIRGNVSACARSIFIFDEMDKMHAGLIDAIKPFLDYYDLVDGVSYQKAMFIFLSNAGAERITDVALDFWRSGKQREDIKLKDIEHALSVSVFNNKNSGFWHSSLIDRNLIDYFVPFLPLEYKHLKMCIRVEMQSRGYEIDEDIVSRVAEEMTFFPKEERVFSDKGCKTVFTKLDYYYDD
# [19] = target: Torsin-1A (Homo sapiens) (UniProt O14656); assay: torsin A mutant lysate binding on microarrays – cell lysate, small-molecule microarray, COS7 lysate, 635/667 nm fluorescence, primary screen (AID 1150); details: COS7 hTOR1A mutant lysate, 635 nm fluorescence, higher = more signal;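 further: score pools 667 nm emission and signal to noise measuring lysate protein binding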
# [20] = tested on: Sonic hedgehog protein (Shh); assay: Sonic hedgehog microarray binding compounds – biochemical, small-molecule microarray, 635/667 nm fluorescence, primary screen (AID 1151); details: 635 nm fluorescence, higher = more signal;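 further: Shh protein binding to compounds spotted on small-molecule microarray slides; score combines spot fluorescence intensity with signal-to-noise across triplicate slides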
Structure (SMILES),composite z-score [1],composite z-score [2],composite z-score [3],composite z-score [4],composite z-score [5],composite z-score [6],z-score [7],composite z-score [8],composite z-score [9],z-score [10],composite z-score [11],z-score [12],z-score [13],z-score [14],z-score [15],composite z-score [16],composite z-score [17],composite z-score [18],composite z-score [19],composite z-score [20]
COc1ccc([Si](C)(C)[C@@H]2[C@@H](CC(=O)N(CCO)Cc3ccccc3)O[C@]3(C(=O)N(C)c4ccccc43)[C@H]2C)cc1,1.93,1.17,0.495,0.958,1.44,1.4,0.194,1.45,1.17,0.0071 (inactive),0.205,-4.28 (inactive),-0.054 (inactive),11.9 (active),1.37 (inactive),0.92,0.218,0.089,0.152,1.74
CCOC(=O)C1=C[C@@H](C(C)C)N(S(=O)(=O)c2ccc(C)cc2)[C@H]1c1ccc(C(C)C)cc1,0.408,1.15,1.54,0.915,1.23,-0.067,2.96,0.752,0.734,2.41 (inactive),0.336,-3.48 (inactive),-0.228 (inactive),-0.676 (inactive),0.359 (inactive),1.58,-0.121,1.05,0.644,0.31
CCCNC(=O)[C@@]1(c2ccc([N+](=O)[O-])cc2)CC(=O)N(CC23CC4CC(CC(C4)C2)C3)[C@@H]1c1ccc(CO)cc1,1.19,1.04,0.117,0.356,0.509,1.23,0.582,-0.197,-0.109,0.494 (inactive),0.4,-5.17 (inactive),-0.293 (inactive),0.531 (inactive),-0.312 (inactive),-0.204,-0.272,0.0865,0.319,0.34
O=C1c2ccccc2[C@@]2(Cc3ccccc3N(Cc3ccccc3)C2=O)[C@H](c2ccc(CO)cc2)N1C1CCCCC1,0.386,0.174,0.117,-0.0673,1.02,0.736,-0.191,0.483,0.0291,0.378 (inactive),0.149,0.608 (inactive),0.0703 (inactive),0.0924 (inactive),0.0935 (inactive),-0.258,-0.0933,0.177,-0.269,1.08
COCCOC(=O)N1C(=O)[C@@]2(c3cc(C#CC4=CCCCC4)ccc31)[C@H](C(=O)N1CCc3cc(OC)c(OC)cc3C1)[C@H]1C(=O)O[C@H](c3ccccc3)[C@H](c3ccccc3)N1[C@@H]2c1ccccc1OCCO,-0.13,0.487,-0.106,0.061,1.29,1.66,-1.11,1,0.747,-1.62 (inactive),0.192,-1.3 (inactive),0.597 (inactive),0.0736 (inactive),-1.14 (inactive),0.154,0.0939,0.198,0.274,2.05
O=C1N(CCS(=O)(=O)c2ccccc2)Cc2ccccc2C[C@]12N=C(c1ccc(OCCCO)cc1)O[C@@H]2c1ccccc1,2.51,1.08,0.342,0.356,1.5,1.91,0.685,0.557,1.13,-1 (inactive),0.775,-3.53 (inactive),0.81 (inactive),0.0686 (inactive),-1.48 (inactive),0.196,0.537,0.916,1.02,1.51
Cc1ccc([C@H]2[C@H](C(=O)O)[C@H](Sc3ccccc3)[C@@H](C(C)C)N2S(=O)(=O)c2ccc(C)cc2)cc1,0.229,1.19,0.344,0.996,0.744,-0.228,-1.31,0.127,0.798,0.426 (inactive),0.378,-2.04 (inactive),0.766 (inactive),-0.676 (inactive),-0.728 (inactive),0.93,-0.231,0.495,0.612,-0.861
Cc1ccc([C@H]2C(C(=O)O)=C[C@@H](C)N2S(=O)(=O)c2ccc(C)cc2)cc1,1.72,1.14,1.96,-1.29,-0.742,-1.16,-0.321,-1.15,1.32,0.467 (inactive),-0.144,-0.501 (inactive),0.759 (inactive),-0.126 (inactive),1.32 (inactive),0.642,-0.0509,-0.948,-0.465,-0.945
COC(=O)c1ccc(OC)c(/C=C\CC(OC(C)=O)c2ccccc2)c1 (stereo not given),0.838,0.255,-0.0638,0.775,0.946,0.933,-0.363,0.741,1.11,-0.454 (inactive),-0.136,-1.38 (inactive),0.623 (inactive),0.479 (inactive),-0.0792 (inactive),3.16,-0.179,-0.0525,-0.165,0.539
COc1ccc(CCNC(=O)[C@@H]2c3ccccc3C(=O)N(Cc3ccc(OC(F)(F)F)cc3)[C@H]2c2ccc(CO)cc2)cc1,1.66,0.901,0.658,0.0913,1.18,0.494,1.48,0.147,0.213,-0.243 (inactive),0.446,-2.71 (inactive),-0.676 (inactive),-0.475 (inactive),-0.206 (inactive),-0.0886,-0.0465,-0.271,0.366,-0.144
